Compound activity deposited in PubChem BioAssay by several laboratories.
Only some compounds are listed: those with a hit (about 2.1% of all), similar ones and a draw of the others.
ADAM10 inh – human ADAM10 inhibitors, primary screen, biochemical, QFRET, HTS; Disintegrin and metalloproteinase domain-containing protein 10 (Homo sapiens), O14672; recombinant ADAM10, EDANS/DABCYL FRET peptide cleavage, 3 h; inhibition, % at 7 µM; hit rate 0.62% among 370,000;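 active = inhibition above a per-campaign cutoff equal to the mean of compounds falling between control-based bounds plus 3 SD, cut at about 20% in these data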;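 also: 0% = DMSO wells while the 100% control is not disclosed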
Target sequence (O14672 214-748 limits assumed): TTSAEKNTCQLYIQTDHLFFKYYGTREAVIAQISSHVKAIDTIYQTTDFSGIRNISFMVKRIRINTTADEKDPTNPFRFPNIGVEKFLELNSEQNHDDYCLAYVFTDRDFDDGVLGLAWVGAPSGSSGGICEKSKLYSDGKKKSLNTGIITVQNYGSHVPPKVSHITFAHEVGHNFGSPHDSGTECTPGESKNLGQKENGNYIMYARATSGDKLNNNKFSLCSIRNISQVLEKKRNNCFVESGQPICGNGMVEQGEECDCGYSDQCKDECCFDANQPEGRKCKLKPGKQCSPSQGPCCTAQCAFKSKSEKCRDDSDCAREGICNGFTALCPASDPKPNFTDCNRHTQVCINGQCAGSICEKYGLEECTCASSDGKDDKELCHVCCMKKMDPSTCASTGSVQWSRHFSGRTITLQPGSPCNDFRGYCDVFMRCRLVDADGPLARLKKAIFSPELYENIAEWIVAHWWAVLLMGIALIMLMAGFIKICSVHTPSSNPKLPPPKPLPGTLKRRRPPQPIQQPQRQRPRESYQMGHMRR
PLC-beta3 inh – human PLC-beta3 inhibitors, primary screen, biochemical, fluorescence. 1-phosphatidylinositol 4,5-bisphosphate phosphodiesterase beta-3 (Homo sapiens), Q01970. Purified PLC-beta3, fluorogenic substrate. inhibition, % at 12.2 µM. hit rate 0.18% among 370,000. AID 720704, 2013; in the data active = inhibition above about 11%;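 also: 0% = median of compound wells on plate and 100% = full blocker control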
Rce1 inh – yeast Rce1p protease inhibitors, primary screen, biochemical, fluorescence, cell-free homogeneous; yeast membranes, quenched prenylated peptide cleavage fluorescence; CAAX prenyl protease 2 (Saccharomyces cerevisiae (strain ATCC 204508 / S288c)), Q03530; hit rate 0.27% among 290,000; AID 2563, 2010; calls only;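 active = fall in fluorescence gain of 50% or more versus controls, with final raw signal at or below 3038400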;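 also: plate controls were neutral control wells for no effect and wells lacking membranes for full effect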
ADAM17 inh – ADAM17 inhibitors, primary screen, biochemical, QFRET; Disintegrin and metalloproteinase domain-containing protein 17 (Homo sapiens), P78536; recombinant ADAM17, EDANS/DABCYL FRET peptide cleavage; inhibition, % at 6.95 µM; hit rate 0.83% among 370,000; AID 720648, 2013;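 active = inhibition above the mean of compounds lying between control limits plus 3 SD, set per campaign, cut at about 8.5% in these data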;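 also: 0% = DMSO-only wells as the low control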
PLC-gamma1 inh – PLC-gamma1 enzyme inhibitors, primary screen, biochemical, fluorescence, purified enzyme. 1-phosphatidylinositol 4,5-bisphosphate phosphodiesterase gamma-1 (Homo sapiens), P19174. fluorogenic substrate. inhibition, % at 12.2 µM. hit rate 0.84% among 370,000. AID 720700, 2013; in the data active = inhibition above about 9.5%
ADAM10 counter – ADAM10 inhibitors, counter-screen for ADAM17 exosite inhibitor project, biochemical, FRET, human ADAM10; hit rate 47% among 2,900; recombinant ADAM10, EDANS/DABCYL FRET peptide cleavage, 3 h; AID 743256, 2014; shares compounds with ADAM17 inh; inhibition, % at 6.95 µM;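 active = mean inhibition over the triplicate runs exceeds the activity threshold set in the earlier primary screen, cut at about 20% in these data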;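 also: 0% = DMSO wells and 100% = marimastat wells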
ADAM17 confirm – ADAM17 inhibitors, hit retest, confirmation, biochemical, QFRET peptide cleavage; shares compounds with ADAM17 inh; recombinant ADAM17, EDANS/DABCYL QFRET peptide cleavage; inhibition, % at 6.95 µM; hit rate 65% among 2,900;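 active = mean inhibition across replicates above the hit cutoff set in the primary screen, cut at about 8.5% in these data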;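 also: 0% = DMSO wells and 100% = marimastat wells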
The depositor's hits bear a star.

What do the screens show for `CCCCOc1cc(C)nc(NCc2ccccc2)n1`?
ADAM10 inh: 13.9; PLC-beta3 inh: 5.1; Rce1 inh: inactive; ADAM17 inh: 11.2*; PLC-gamma1 inh: 9.2; ADAM10 counter: 16.2; ADAM17 confirm: 8.4

How did O=C(NCc1ccccc1Cl)C1CCN(C(=O)c2ccco2)CC1 do in these assays?
Rce1 inh: inactive

What do the screens show for `CCN(CC(=O)Nc1c(F)cccc1F)C(=O)c1ccc(C)c(S(=O)(=O)N2CCCCC2)c1`?
Rce1 inh: inactive

Results for CC(C)CCNC(=O)C1CC(c2ccccc2[N+](=O)[O-])=NO1 (stereo unspecified) ?
ADAM10 inh: -4.0; PLC-beta3 inh: -3.1; Rce1 inh: inactive; ADAM17 inh: -0.2; PLC-gamma1 inh: -3.3

What do the screens show for `COc1cc(/C=N/NC(=O)Cn2nnc3ccccc32)ccc1O`?
ADAM10 inh: -18.1; PLC-beta3 inh: 1.6; Rce1 inh: inactive; ADAM17 inh: -1.6; PLC-gamma1 inh: -0.8

Results for OC(c1ccccc1)(c1ccccc1)C1CCN(CCCNc2cccc(OC(F)(F)F)c2)CC1 ?
ADAM10 inh: 1.4; PLC-beta3 inh: 3.4; ADAM17 inh: 4.3; PLC-gamma1 inh: 2.6

Results for CCOC(=O)[C@]12CCCCC/C=C\1N(Cc1ccc(OC)cc1)C(=O)[C@H]2CC(=O)NCC1CCCCC1 ?
ADAM10 inh: 11.1; PLC-beta3 inh: 1.7; ADAM17 inh: 12.7*; PLC-gamma1 inh: 2.6; ADAM10 counter: 9.5; ADAM17 confirm: 5.3

Results for Clc1ccc(OCCOCCOc2cccc3cccnc23)c(Br)c1 ?
ADAM10 inh: 13.4; PLC-beta3 inh: -19.4; Rce1 inh: inactive; ADAM17 inh: 8.9*; PLC-gamma1 inh: -18.4; ADAM10 counter: 12.0; ADAM17 confirm: 12.5*

Results for O=C(CSc1nc2ccccc2o1)NN=C/C=C/c1ccccc1 ?
ADAM10 inh: 18.8; PLC-beta3 inh: -4.1; ADAM17 inh: 9.5*; PLC-gamma1 inh: -1.0; ADAM10 counter: 13.5; ADAM17 confirm: 15.9*

Results for COc1ccc(OC)c(S(=O)(=O)N2CCC(C(=O)NCc3ccccn3)CC2)c1 ?
ADAM10 inh: -4.6; PLC-beta3 inh: -5.4; Rce1 inh: inactive; ADAM17 inh: -2.5; PLC-gamma1 inh: 0.5

How did C#CCNC(=O)C[C@@H]1C(=O)N(Cc2ccc(OC)cc2)/C2=C/CCCCC[C@@]21C(=O)OCC do in these assays?
ADAM10 inh: -6.2; PLC-beta3 inh: -1.0; ADAM17 inh: -4.6; PLC-gamma1 inh: -1.5

How did CC(C)c1cccc(-c2csc(C(O)c3cccc(Cl)c3)n2)c1 (stereo unspecified) do in these assays?
ADAM10 inh: 11.9; PLC-beta3 inh: 6.2; ADAM17 inh: 9.7*; PLC-gamma1 inh: 2.0; ADAM10 counter: 19.4; ADAM17 confirm: 12.6*

How did COc1ccc(C(C)C)cc1S(=O)(=O)Nc1ccccn1 do in these assays?
ADAM10 inh: 9.9; PLC-beta3 inh: 6.9; Rce1 inh: inactive; ADAM17 inh: 10.1*; PLC-gamma1 inh: 3.6; ADAM10 counter: -15.4; ADAM17 confirm: -6.2

How did CS(=O)(=O)NCc1nnc(SCC(=O)NC2CCCCC2)n1-c1ccc(F)cc1 do in these assays?
ADAM10 inh: 9.6; PLC-beta3 inh: 9.3; Rce1 inh: inactive; ADAM17 inh: 9.1*; PLC-gamma1 inh: 2.3; ADAM10 counter: -0.6; ADAM17 confirm: 5.3

How did COCCNC(=O)c1cccc(OC2CCN(Cc3ccc(OC(F)F)cc3)CC2)c1 do in these assays?
ADAM10 inh: 4.1; PLC-beta3 inh: -3.6; Rce1 inh: inactive; ADAM17 inh: 2.0; PLC-gamma1 inh: -1.7

What do the screens show for `CCOC(=O)C1=C(C)N(CCCCCC(=O)O)C(=O)NC1c1ccccc1OC(=O)c1cccs1` (stereo unspecified)?
ADAM10 inh: 4.8; PLC-beta3 inh: 2.1; ADAM17 inh: 10.1*; PLC-gamma1 inh: 6.3; ADAM10 counter: -1.2; ADAM17 confirm: 4.0

What do the screens show for `COc1ccc(-c2nc(CS(=O)CC(=O)NCc3ccc(Cl)cc3)c(C)o2)cc1OC` (stereo unspecified)?
ADAM10 inh: -6.7; PLC-beta3 inh: -6.1; Rce1 inh: inactive; ADAM17 inh: 3.1; PLC-gamma1 inh: -0.3

Results for O=C(Cn1nnc(-c2ccc([N+](=O)[O-])cc2)n1)NNC(=O)c1ccccc1 ?
Rce1 inh: inactive

Results for CC(C)(C)C(=O)/C=c1\[nH]c(=O)/c(=C\c2ccc(F)cc2)s1 ?
ADAM10 inh: 17.7; PLC-beta3 inh: -3.8; Rce1 inh: inactive; ADAM17 inh: 10.2*; PLC-gamma1 inh: -3.5; ADAM10 counter: 2.6; ADAM17 confirm: 6.4

What do the screens show for `NNC(=O)/C(=C\c1ccc(Br)cc1)NC(=O)c1cccs1`?
ADAM10 inh: -13.4; PLC-beta3 inh: -9.1; Rce1 inh: inactive; ADAM17 inh: -2.9; PLC-gamma1 inh: -3.4

Results for CCOc1ncccc1C(=O)OCC(=O)c1cc(OC)c(OC)c(OC)c1 ?
ADAM10 inh: -6.1; PLC-beta3 inh: -10.3; Rce1 inh: inactive; ADAM17 inh: -0.8; PLC-gamma1 inh: -1.7

How did COC(=O)c1cc2oc(C)cc2n1CC(=O)Nc1cc(C)cc(C)c1 do in these assays?
ADAM10 inh: 8.5; PLC-beta3 inh: -5.7; Rce1 inh: inactive; ADAM17 inh: 9.6*; PLC-gamma1 inh: -0.4; ADAM10 counter: -17.0; ADAM17 confirm: -6.1

How did O=C(NC(=S)NNC(=O)c1cc2ccccc2cc1O)c1ccco1 do in these assays?
ADAM10 inh: 17.4; PLC-beta3 inh: -36.7; Rce1 inh: inactive; ADAM17 inh: 9.3*; PLC-gamma1 inh: -34.6; ADAM10 counter: 3.5; ADAM17 confirm: 5.7

How did CCN(C[C@H]1N[C@@](Cc2ccccc2)(C(=O)OC)[C@H]2C(=O)N(C)C(=O)[C@@H]12)C(=O)NC(C)C do in these assays?
ADAM10 inh: -3.2; PLC-beta3 inh: 3.2; ADAM17 inh: -2.5; PLC-gamma1 inh: -2.3
